Results filed as inconclusive are left out. Activity calls are given as the source filed them. Unless noted, calls come from the whole dose curve; as a rule, active = well fitted curve in the direction sought with a large enough effect; inconclusive = small, poorly fitted or top-dose-only effect, or another doubt; inactive = no such curve, though single readings can be large; an effect the other way counts as inactive or inconclusive.
Legend:
CP265 = assay: qHTS profiling for inhibitors of Plasmodium falciparum proliferation (AID 504749); note: nearly all actives have a fitted effect of over 60% in size; note: potency is the fitted concentration of half-maximal effect;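 for activity, negative = inhibition: 0% = DMSO vehicle and full inhibition = artemisinin control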; conditions: P. falciparum in erythrocytes, SYBR Green DNA, 72 h; series mostly up to 12.8 µM
Outline: (§1)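 Readout was DNA-dye fluorescence from lysed cultures, ex 485/em 535 nm. Parasitized red cells had grown 72 h with compound; data scaled between 0.29 uM artemisinin and DMSO wells and corrected using vehicle-only plates.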

CP297 = assay: as above; conditions: P. falciparum in erythrocytes, SYBR Green DNA, 72 h; series mostly up to 28.7 µM
Outline: as §1

ICS = assay: as above; conditions: P. falciparum in erythrocytes, SYBR Green DNA, 72 h; series mostly up to 28.7 µM
Outline: as §1

P93_24 = assay: as above; conditions: P. falciparum in erythrocytes, SYBR Green DNA, 72 h; series mostly up to 28.7 µM
Outline: as §1

TAB165 = assay: as above; conditions: P. falciparum in erythrocytes, SYBR Green DNA, 72 h; series mostly up to 28.7 µM
Outline: as §1

W2 = assay: as above; conditions: P. falciparum in erythrocytes, SYBR Green DNA, 72 h; series mostly up to 12.8 µM
Outline: as §1

[1] = S16 Schwann cell PMP22 intronic element beta-lactamase assay (AID 624044; calls by dose curve;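 note: 0% = DMSO and -100% = potassium clavulanate positive control; nearly all actives have a fitted effect of over 15% in size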); conditions: S16 rat Schwann cells, PMP22 element beta-lactamase FRET, 24 h; ratio activity, negative = inhibition: at 38.3 µM (top of the series) unless noted
Outline: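 Rat S16 Schwann cells with beta-Lac driven by a PMP22 intronic element, compound-treated 24 h at 37 °C. LiveBLAzer FRET B/G read: 460 nm normalized to potassium clavulanate vs DMSO; 535 nm FRET as viability; concentration-effect curves classified.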

CP266 = assay: qHTS profiling for inhibitors of Plasmodium falciparum proliferation (AID 504749); note: nearly all actives have a fitted effect of over 60% in size; note: potency is the fitted concentration of half-maximal effect;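 for activity, negative = inhibition: 0% = DMSO vehicle and full inhibition = artemisinin control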; conditions: P. falciparum in erythrocytes, SYBR Green DNA, 72 h; series mostly up to 12.8 µM
Outline: as §1

CP268 = assay: as above; conditions: P. falciparum in erythrocytes, SYBR Green DNA, 72 h; series mostly up to 28.7 µM
Outline: as §1

CP269 = assay: as above; conditions: P. falciparum in erythrocytes, SYBR Green DNA, 72 h; series mostly up to 28.7 µM
Outline: as §1

CP305 = assay: as above; conditions: P. falciparum in erythrocytes, SYBR Green DNA, 72 h; series mostly up to 28.7 µM
Outline: as §1

CP325 = assay: as above; conditions: P. falciparum in erythrocytes, SYBR Green DNA, 72 h; series mostly up to 28.7 µM
Outline: as §1

CP329 = assay: as above; conditions: P. falciparum in erythrocytes, SYBR Green DNA, 72 h; series mostly up to 28.7 µM
Outline: as §1

DIV14 = assay: as above; conditions: P. falciparum in erythrocytes, SYBR Green DNA, 72 h; series mostly up to 28.7 µM
Outline: as §1

[2] = target: Vitamin D3 receptor (Homo sapiens) (UniProt P11473); assay: qHTS assay for small molecule antagonists of vitamin D receptor signaling (AID 588541; calls by dose curve;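 note: receptor activated by calcitriol during compound treatment; % is set by controls: 0 for no effect and ±100 for the full control effect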)
Vitamin D3 receptor (Homo sapiens), sequence (P11473 whole entry, looked up): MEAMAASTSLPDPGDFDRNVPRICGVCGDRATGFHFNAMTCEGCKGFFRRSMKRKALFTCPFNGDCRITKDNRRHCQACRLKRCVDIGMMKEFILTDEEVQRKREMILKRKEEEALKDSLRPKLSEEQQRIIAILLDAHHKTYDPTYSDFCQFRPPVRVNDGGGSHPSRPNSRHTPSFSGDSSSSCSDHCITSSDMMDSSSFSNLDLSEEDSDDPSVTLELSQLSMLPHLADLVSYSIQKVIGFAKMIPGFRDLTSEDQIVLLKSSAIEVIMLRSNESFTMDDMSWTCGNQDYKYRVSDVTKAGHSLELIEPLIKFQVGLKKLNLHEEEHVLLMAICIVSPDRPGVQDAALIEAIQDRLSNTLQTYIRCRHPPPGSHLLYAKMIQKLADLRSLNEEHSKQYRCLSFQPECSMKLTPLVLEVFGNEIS
Outline: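 VDR-UAS-bla HEK293T cells in 2% charcoal-stripped FBS were stimulated with 1-alpha,25-dihydroxyvitamin D3 (3 nM final) plus compound for 16 h at 37 C. The beta-lactamase CCF4 readout was normalized to 50 nM agonist and DMSO, and Hill fits gave IC50.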

[3] = qHTS assay for small molecule disruptors of the mitochondrial membrane potential - 5 hr assay (AID 651755; calls by dose curve; note: % is set by controls: 0 for no effect and ±100 for the full control effect; nearly all actives have a fitted effect of over 40% in size)
Outline: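 HepG2 cells (2,000/well), attached overnight, exposed to compound 5 hr at 37C, then Mito-MPS dye 30 min. Fluorescence read for monomers (490/535 nm) and aggregates (540/590 nm).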

[4] = Cell Viability - Hek293 (AID 427;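 active = compounds whose dose-response curve shows a full or clear partial loss of cell viability, called from curve shape rather than a numeric limit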;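 note: potency is the fitted concentration of half-maximal effect; cells exposed to compound for 40 hours at 37 °C before reading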); conditions: qHTS
Outline: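 Luminescent ATP read-out (CellTiter-Glo, 20 min RT) after 40 hr compound exposure at 37 °C in complete medium. Signal normalized to DMSO (basal) and 100 uM tamoxifen (100% inhibition); concentration-response fitted with the standard Hill equation to give AC50.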

[5] = Cell Viability - LYMP2-005 (AID 967); note: potency is the fitted concentration of half-maximal effect
Outline: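 Luciferase-based ATP quantitation served as the viability measure in human lymphoblastoid LYMP2-005 cells exposed to test compounds for 24 h at 37 C in complete culture medium. Potency (AC50) was obtained by fitting concentration-response curves with the Hill equation.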

[6] = Cell Viability - LYMP2-008 (AID 980); note: % is set by controls: 0 for no effect and ±100 for the full control effect; nearly all actives have a fitted effect of over 60% in size
Outline: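 Acute cytotoxicity is scored as concentration-dependent loss of cellular ATP in a human lymphoblastoid line after 24 hr treatment at 37 C. ATP is quantified by luciferase luminescence.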

[7] = Cell Viability - LYMP2-010 (AID 981); note: nearly all actives have a fitted effect of over 55% in size; note: potency is the fitted concentration of half-maximal effect
Outline: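 Acute toxicity is scored as a concentration-dependent loss of cellular ATP in human lymphoblastoid cells after 24 hr compound exposure in complete medium. Tetraoctylammonium bromide is the positive control.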

C[C@]12CC[C@H](O)CC1=CCC1C2CC[C@]2(C)C(=O)CC[C@@H]12 (some centres undefined)
inactive: Potency (CP265) | Potency (ICS) | Potency (P93_24) | Potency (TAB165) | Potency (W2)
active: Potency (CP297) 19 µM

CCCC[N+]1(C)C2CC(OC(=O)C(CO)c3ccccc3)CC1C1OC12 (centres undefined)
inactive: Potency [1] | Potency (CP265) | Potency (CP266) | Potency (CP268) | Potency (CP269) | Potency (CP297) | Potency (CP305) | Potency (CP325) | Potency (CP329) | Potency (DIV14) | Potency (ICS) | Potency (P93_24) | Potency (TAB165) | Potency (W2)

ClC1=C(Cl)C2(Cl)C3C4C=CC(C4)C3C1(Cl)C2(Cl)Cl (centres undefined)
inactive: outcome [2] | Potency [3]

c1ccc(N=Nc2ccccc2)cc1
inactive: Potency [4] > 92 µM | Potency [5] | outcome [2] | Potency [3]

CCNc1nc(Cl)nc(NC(C)C)n1
inactive: Potency [4] > 92 µM | Potency [5] | Potency [6] | Potency [7] | outcome [2]

C=CCc1ccc2c(c1)OCO2
inactive: Potency [4] > 92 µM | Potency [5] | Potency [6] | Potency [7] | outcome [2]

COC(=O)NC(=S)Nc1ccccc1NC(=S)NC(=O)OC
inactive: Potency [4] > 92 µM | Potency [5] | Potency [6] | Potency [7] | outcome [2] | Potency [3]

O=S1OCC2C(CO1)C1(Cl)C(Cl)=C(Cl)C2(Cl)C1(Cl)Cl (centres undefined)
inactive: Potency [6] | outcome [2]

O=C(O)COc1ccc(Cl)cc1Cl
inactive: Potency [4] > 92 µM | Potency [5] | Potency [6] | Potency [7] | outcome [2] | Potency [3]

C=CCc1ccc(OC)cc1
inactive: Potency [4] > 92 µM | Potency [5] | Potency [6] | Potency [7]

CCNC[C@H](O)c1cccc(O)c1
inactive: Potency [1] | Potency (CP265) | Potency (CP266) | Potency (CP268) | Potency (CP269) | Potency (CP305) | Potency (CP325) | Potency (CP329) | Potency (DIV14) | Potency (ICS) | Potency (P93_24) | Potency (TAB165) | Potency (W2)

CCOCN(C(=O)CCl)c1c(C)cccc1CC
inactive: Potency [3]
active: Potency [7] 50.1 µM

ClC(Cl)=C(c1ccc(Cl)cc1)c1ccc(Cl)cc1
inactive: Potency [4] > 92 µM | Potency [5] | Potency [6] | Potency [7] | outcome [2] | Potency [3]

COP(=S)(OC)Oc1ccc([N+](=O)[O-])cc1
inactive: Potency [4] > 92 µM | Potency [5] | Potency [6] | Potency [7] | outcome [2] | Potency [3]

ClC1=C(Cl)C2(Cl)C3C(Cl)C=CC3C1(Cl)C2(Cl)Cl (centres undefined)
inactive: Potency [6] | Potency [3]

CCc1cccc(CC)c1N(COC)C(=O)CCl
active: Potency [7] 50.1 µM
inactive: Potency [3]

ClC1=C(Cl)C2(Cl)C3C4CC(C5OC45)C3C1(Cl)C2(Cl)Cl (centres undefined)
active: Potency [5] 20 µM | Potency [7] 50.1 µM
inactive: Potency [4] > 92 µM | outcome [2] | Potency [1] | Potency [3] | Potency (CP266) | Potency (CP269) | Potency (CP305) | Potency (CP325) | Potency (CP329) | Potency (DIV14) | Potency (P93_24) | Potency (TAB165)

C/C=C/c1ccc2c(c1)OCO2
inactive: Potency [4] > 92 µM | Potency [5] | Potency [6] | Potency [7] | outcome [2]

CCN(CC)C(=O)N[C@@H]1C[C@@H]2c3cccc4[nH]cc(c34)C[C@H]2N(C)C1
inactive: Potency [1] | Potency (CP268)
active: Potency (W2) 1.69 µM

CNC(=O)O/N=C/C(C)(C)SC
inactive: Potency [4] > 92 µM | Potency [5] | Potency [6] | Potency [3]

CC(C)c1c(CN(C)[C@@H](C)Cc2ccccc2)n(C)n(-c2ccccc2)c1=O
inactive: Potency (CP265) | Potency (CP266) | Potency (CP268) | Potency (CP269) | Potency (CP297) | Potency (CP305) | Potency (CP325) | Potency (CP329) | Potency (DIV14) | Potency (P93_24) | Potency (TAB165)
active: ratio activity, negative = inhibition [1] -8.16% [at 17.1 µM]

CN(C)C(=O)Oc1cc(OC(=O)N(C)C)cc([C@@H](O)CNC(C)(C)C)c1
inactive: Potency [1] | Potency (CP265) | Potency (CP266) | Potency (CP268) | Potency (CP269) | Potency (CP297) | Potency (CP305) | Potency (CP325) | Potency (CP329) | Potency (DIV14) | Potency (ICS) | Potency (P93_24) | Potency (TAB165) | Potency (W2)

C[N+]1(C)[C@@H]2CC[C@H]1CC(OC(=O)[C@@H](CO)c1ccccc1)C2 (some centres undefined)
inactive: Potency [1] | Potency (CP265) | Potency (CP266) | Potency (CP268) | Potency (CP269) | Potency (CP297) | Potency (CP305) | Potency (CP325) | Potency (CP329) | Potency (DIV14) | Potency (ICS) | Potency (P93_24) | Potency (TAB165) | Potency (W2)

CC[C@@]1(c2ccc(N)cc2)CCC(=O)NC1=O
inactive: Potency (CP265) | Potency (CP266) | Potency (CP268) | Potency (CP269) | Potency (CP297) | Potency (CP305) | Potency (CP325) | Potency (CP329) | Potency (DIV14) | Potency (ICS) | Potency (P93_24) | Potency (TAB165)

C[C@@]12CCC(=O)C=C1C=C[C@H]1[C@H]3CC[C@](O)(CCC(=O)O)[C@]3(C)CC[C@@H]12
inactive: Potency [1] | Potency (CP265) | Potency (CP266) | Potency (CP268) | Potency (CP269) | Potency (CP297) | Potency (CP305) | Potency (CP325) | Potency (CP329) | Potency (DIV14)
active: Potency (ICS) 3.55 µM | Potency (W2) 5.73 µM

C[C@H](N)[C@@H](O)c1ccccc1
inactive: Potency [1] | Potency (CP265) | Potency (CP266) | Potency (CP268) | Potency (CP269) | Potency (CP297) | Potency (CP305) | Potency (CP325) | Potency (CP329) | Potency (DIV14) | Potency (ICS) | Potency (P93_24) | Potency (TAB165) | Potency (W2)

C[N+]1([O-])[C@@H]2CC(OC(=O)[C@@H](CO)c3ccccc3)C[C@@H]1[C@H]1O[C@H]12 (some centres undefined)
inactive: Potency [1] | Potency (CP265) | Potency (CP266) | Potency (CP268) | Potency (CP269) | Potency (CP297) | Potency (CP305) | Potency (CP325) | Potency (CP329) | Potency (DIV14) | Potency (ICS) | Potency (P93_24) | Potency (TAB165) | Potency (W2)

CC1=C2[C@@H]3OC(=O)[C@@H](C)[C@@H]3CC[C@]2(C)C=CC1=O
inactive: Potency [1] | Potency (CP266) | Potency (CP268) | Potency (CP269) | Potency (CP297) | Potency (CP305) | Potency (CP325) | Potency (CP329) | Potency (DIV14) | Potency (ICS) | Potency (W2)

Reference: PubChem BioAssay (NCATS)
